In PubChem BioAssay (Tox21):
Results filed as inconclusive are left out. Calls of active or inactive are those of the source. Unless noted, calls follow the shape of the dose curve; as a rule, active = well fitted curve in the direction sought with a large enough effect in the repeat runs; inconclusive = weak or mixed curves; inactive = no such curve, though single readings can be large; an effect the other way counts as inactive or inconclusive.

Tests used:
[1] = qHTS assay to identify small molecule HDAC inhibitors - cell viability counter screen (AID 1259365); also: series mostly up to about 92 µM; nearly all actives have a fitted effect of over 50% in size
Summary of the method: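 To flag cytotoxic hits, 1,500 wild-type HCT-116 cells per well, plated the day before, receive test compounds for 2hr at 37 C before CellTiter-Glo reagent and a luminescence read.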

[2] = qHTS assay to identify small molecule agonists of the sonic hedgehog signaling (Shh) pathway - cell viability counter screen (AID 1259366); also: nearly all actives have a fitted effect of over 50% in size
Summary of the method: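 Fluorescence from CellTiter-Fluor reports live cells in this counter screen. NIH/3T3-derived Gli1-Luc reporter cells receive test compounds for 24hr at 37C; reagent goes in at 23hr.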

[3] = qHTS assay to identify small molecule antagonists of the sonic hedgehog signaling (Shh) pathway - cell viability counter screen (AID 1259367); also: nearly all actives have a fitted effect of over 55% in size
Summary of the method: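 Cells: 3T3 Gli1-Luc, 2,000/well, 4 hr pre-incubation. Compounds in DMSO, then conditioned medium. Incubation 24 hr, 37C, 5% CO2. CellTiter-Fluor at 23 hr, 1 hr, fluorescence.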

[4] = qHTS assay to identify small molecule agonists of the sonic hedgehog signaling (Shh) pathway (AID 1259368; calls by dose curve; also: series mostly up to about 92 µM; nearly all actives have a fitted effect of over 15% in size)
Summary of the method: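 NIH/3T3-derived 3T3Gli1-Luc cells carrying a stably integrated Gli1 response element–firefly luciferase reporter were plated, left 4 hr at 37 C, then given compounds in DMSO for 24 hr. Luminescence was read 30 min after adding luciferase reagent.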

[5] = qHTS assay to identify small molecule antagonists of the sonic hedgehog signaling (Shh) pathway (AID 1259369; calls by dose curve; also: nearly all actives have a fitted effect of over 45% in size)
Summary of the method: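 NIH/3T3-derived 3T3Gli1-Luc cells with stably integrated Gli1-Luc reporter were preincubated 4hr at 37 C, then given compounds in DMSO plus Shh conditioned medium and incubated 24hr. Firefly luciferase luminescence read after 30min reagent at room temperature.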

[6] = biological target: Estrogen receptor beta (Homo sapiens) (UniProt Q92731); test: qHTS assay to identify small molecule agonists of the estrogen receptor beta (ER-beta) signaling pathway (AID 1259377; active = well fitted activation curve with a large enough effect in the signal ratio in the repeat runs, not every such curve was filed as active; the % refers to the signal ratio)
Chain of Estrogen receptor beta (Homo sapiens) (Q92731 whole entry, looked up): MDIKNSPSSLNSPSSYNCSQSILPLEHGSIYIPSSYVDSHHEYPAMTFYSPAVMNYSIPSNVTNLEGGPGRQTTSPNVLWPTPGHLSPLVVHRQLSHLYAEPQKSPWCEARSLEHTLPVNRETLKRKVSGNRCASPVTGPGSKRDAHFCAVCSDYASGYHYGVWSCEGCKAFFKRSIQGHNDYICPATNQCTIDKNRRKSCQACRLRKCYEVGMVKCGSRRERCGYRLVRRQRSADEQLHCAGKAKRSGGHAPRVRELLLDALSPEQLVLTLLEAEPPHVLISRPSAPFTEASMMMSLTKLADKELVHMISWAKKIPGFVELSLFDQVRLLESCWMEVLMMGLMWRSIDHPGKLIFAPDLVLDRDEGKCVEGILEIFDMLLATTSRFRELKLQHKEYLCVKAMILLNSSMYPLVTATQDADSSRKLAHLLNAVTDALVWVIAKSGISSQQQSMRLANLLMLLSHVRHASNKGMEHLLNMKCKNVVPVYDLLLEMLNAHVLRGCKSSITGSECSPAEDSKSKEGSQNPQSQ
Summary of the method: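 Screening used GripTite ER-beta-UAS-bla cells held in 2% charcoal-stripped FBS medium. After overnight (16 hr) compound incubation at 37C, beta-lactamase activity was detected with a FRET substrate by fluorescence.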

[7] = biological target: Estrogen receptor beta (Homo sapiens) (UniProt Q92731); test: qHTS assay to identify small molecule antagonists of the estrogen receptor beta (ER-beta) signaling pathway (AID 1259378; active = well fitted inhibition curve with a large enough effect in the signal ratio in the repeat runs, not every such curve was filed as active; the % refers to the signal ratio)
Summary of the method: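 Antagonist mode: compounds added to beta-lactamase reporter HEK293T ER-beta-UAS cells stimulated with E2 (1nM final), 16 hr at 37C. LiveBLAzer B/G FRET substrate, 2 hours room temperature, fluorescence read-out.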

[8] = qHTS assay to identify small molecule agonists of the androgen receptor (AR) signaling pathway in the presence of an antagonist - cell viability counter screen (AID 1259379);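 also: MDA-kb2 human breast cancer cells carrying an MMTV luciferase reporter; series mostly up to about 92 µM; nearly all actives have a fitted effect of over 25% in size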
Summary of the method: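 MDA-kb2 human breast carcinoma cells (stable MMTV-luciferase, AR/GR responsive) were seeded 3,000 cells/well, pre-incubated 5 hr at 37C without CO2, then given 3.0uM nilutamide and compounds at 15 concentrations for 16 hr. Viability was read by CellTiter-Fluor fluorescence.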

[9] = qHTS assay to identify small molecule agonists of the estrogen receptor beta (ER-beta) signaling pathway - cell viability counter screen (AID 1259380); also: nearly all actives have a fitted effect of over 30% in size
Summary of the method: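 ER-beta-UAS-bla HEK293T cells in medium with 2% charcoal-stripped FBS were preincubated 6 hr at 37C, dosed with compound in DMSO for 16 hr, then after the bla read, CellTiter-Glo was added for 30 min at room temperature; luminescence recorded.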

[10] = qHTS assay to identify small molecule antagonists of the estrogen receptor beta (ER-beta) signaling pathway - cell viability counter screen (AID 1259382);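 also: HEK293T cells carrying ER-beta-UAS-bla reporter stimulated with estradiol; series mostly up to about 92 µM; nearly all actives have a fitted effect of over 55% in size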
Summary of the method: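 ER-beta-UAS-bla HEK293T cells (2,000/well, 2% charcoal-stripped FBS) were pre-incubated 6 hr at 37C, then given compound plus 1nM final 17-beta-estradiol for 16 hr. Viability was read in the same wells by CellTiter-Glo luminescence after 30 min at room temperature.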

[11] = biological target: Estrogen receptor (Homo sapiens) (UniProt P03372); test: qHTS assay to identify small molecule agonists of the estrogen receptor alpha (ER-alpha) signaling pathway in the presence of an antagonist (AID 1259383; calls by dose curve; also: top concentration of the series differs between compounds; nearly all actives have a fitted effect of over 15% in size)
Chain of Estrogen receptor (Homo sapiens) (P03372 whole entry, looked up): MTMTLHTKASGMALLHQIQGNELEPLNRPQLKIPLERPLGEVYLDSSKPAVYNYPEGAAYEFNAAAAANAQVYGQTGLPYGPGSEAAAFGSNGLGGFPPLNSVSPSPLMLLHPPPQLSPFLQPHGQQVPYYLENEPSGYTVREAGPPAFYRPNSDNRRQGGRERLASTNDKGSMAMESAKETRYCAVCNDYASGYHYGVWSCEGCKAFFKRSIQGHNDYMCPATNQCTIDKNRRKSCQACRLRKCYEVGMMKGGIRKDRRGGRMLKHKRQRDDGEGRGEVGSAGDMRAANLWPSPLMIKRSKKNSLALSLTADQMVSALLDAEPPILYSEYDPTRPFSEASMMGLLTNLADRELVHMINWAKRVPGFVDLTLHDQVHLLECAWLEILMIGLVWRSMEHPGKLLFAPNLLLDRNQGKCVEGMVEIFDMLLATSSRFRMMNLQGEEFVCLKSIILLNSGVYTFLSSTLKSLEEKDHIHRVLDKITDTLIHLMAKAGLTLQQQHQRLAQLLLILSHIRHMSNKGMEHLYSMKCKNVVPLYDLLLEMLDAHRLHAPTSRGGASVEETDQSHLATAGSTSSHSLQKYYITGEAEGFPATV
Summary of the method: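 VM7Luc4E2 cells (endogenous full-length ER-alpha, 4×ERE-luciferase) were precultured 5 days in phenol red-free medium with 10% charcoal-stripped FBS, given 10.0nM ICI-182,780 (final), then treated with compounds at 15 concentrations for 22hr at 37C; luminescence read with ONE-Glo.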

[12] = qHTS assay to identify small molecule agonists or antagonists of the thyroid stimulating hormone receptor (TSHR) signaling pathway - wild type cell line counter screen (AID 1259384; calls by dose curve)
Summary of the method: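 Counter screen in untransfected Hek293: compounds (15-point titration, triplicate) plus phosphodiesterase inhibitor Ro20-1724 added after 18 h plating; 30 min RT. Intracellular cAMP via competitive d2/cryptate immunoassay, 1 h incubation.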

[13] = biological target: Thyrotropin receptor (Homo sapiens) (UniProt P16473); test: qHTS assay to identify small molecule antagonists of the thyroid stimulating hormone receptor (TSHR) signaling pathway (AID 1259385; calls by dose curve; also: nearly all actives have a fitted effect of over 20% in size)
Chain of Thyrotropin receptor (Homo sapiens) (P16473 whole entry, looked up): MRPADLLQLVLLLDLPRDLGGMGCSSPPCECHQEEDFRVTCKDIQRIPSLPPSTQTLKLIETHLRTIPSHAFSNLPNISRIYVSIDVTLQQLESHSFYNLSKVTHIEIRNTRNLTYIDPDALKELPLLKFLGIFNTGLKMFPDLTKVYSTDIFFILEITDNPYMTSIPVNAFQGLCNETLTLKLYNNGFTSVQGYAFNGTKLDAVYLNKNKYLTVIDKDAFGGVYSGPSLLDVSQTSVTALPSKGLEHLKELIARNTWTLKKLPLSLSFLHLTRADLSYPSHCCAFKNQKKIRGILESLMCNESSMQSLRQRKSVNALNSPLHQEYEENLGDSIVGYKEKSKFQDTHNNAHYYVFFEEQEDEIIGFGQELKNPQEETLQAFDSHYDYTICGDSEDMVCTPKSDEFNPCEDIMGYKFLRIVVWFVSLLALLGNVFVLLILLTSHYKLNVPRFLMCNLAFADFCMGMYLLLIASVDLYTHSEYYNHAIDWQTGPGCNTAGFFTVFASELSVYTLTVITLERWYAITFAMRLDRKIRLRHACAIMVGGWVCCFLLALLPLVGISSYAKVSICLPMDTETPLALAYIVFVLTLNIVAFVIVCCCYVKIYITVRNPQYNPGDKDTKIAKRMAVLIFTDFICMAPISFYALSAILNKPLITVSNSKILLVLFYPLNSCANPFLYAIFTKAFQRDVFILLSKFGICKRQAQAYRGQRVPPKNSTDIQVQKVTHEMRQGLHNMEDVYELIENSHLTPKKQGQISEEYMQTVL
Summary of the method: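 Antagonist mode: compound-treated TSHR-expressing HEK293 cells were stimulated with 1.5 ng/mL TSH (final) in presence of Ro20-1724 for 30 min at RT. HTRF cAMP detection after 1 h; each compound tested at 15 concentrations, triplicate.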

[14] = qHTS assay to identify small molecule agonists of the estrogen receptor alpha (ER-alpha) signaling pathway in the presence of an antagonist - cell viability counter screen (AID 1259386);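 also: series mostly up to about 92 µM; cells exposed to compounds for 22 h at 37 °C before the viability read; nearly all actives have a fitted effect of over 30% in size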
Summary of the method: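 VM7Luc4E2 cells (endogenous full-length ER-alpha, 4×ERE-luciferase) were held 5 days in phenol red-free medium with 10% charcoal-stripped FBS, plated, then given 10.0nM ICI-182,780 and compounds at 15 concentrations for 22hr at 37C; viability read by CellTiter-Fluor fluorescence.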

[15] = biological target: Progesterone receptor (Homo sapiens) (UniProt P06401); test: qHTS assay to identify small molecule agonists of the progesterone receptor (PR) signaling pathway (AID 1346784; calls by dose curve; also: nearly all actives have a fitted effect of over 30% in size)
Chain of Progesterone receptor (Homo sapiens) (P06401 whole entry, looked up): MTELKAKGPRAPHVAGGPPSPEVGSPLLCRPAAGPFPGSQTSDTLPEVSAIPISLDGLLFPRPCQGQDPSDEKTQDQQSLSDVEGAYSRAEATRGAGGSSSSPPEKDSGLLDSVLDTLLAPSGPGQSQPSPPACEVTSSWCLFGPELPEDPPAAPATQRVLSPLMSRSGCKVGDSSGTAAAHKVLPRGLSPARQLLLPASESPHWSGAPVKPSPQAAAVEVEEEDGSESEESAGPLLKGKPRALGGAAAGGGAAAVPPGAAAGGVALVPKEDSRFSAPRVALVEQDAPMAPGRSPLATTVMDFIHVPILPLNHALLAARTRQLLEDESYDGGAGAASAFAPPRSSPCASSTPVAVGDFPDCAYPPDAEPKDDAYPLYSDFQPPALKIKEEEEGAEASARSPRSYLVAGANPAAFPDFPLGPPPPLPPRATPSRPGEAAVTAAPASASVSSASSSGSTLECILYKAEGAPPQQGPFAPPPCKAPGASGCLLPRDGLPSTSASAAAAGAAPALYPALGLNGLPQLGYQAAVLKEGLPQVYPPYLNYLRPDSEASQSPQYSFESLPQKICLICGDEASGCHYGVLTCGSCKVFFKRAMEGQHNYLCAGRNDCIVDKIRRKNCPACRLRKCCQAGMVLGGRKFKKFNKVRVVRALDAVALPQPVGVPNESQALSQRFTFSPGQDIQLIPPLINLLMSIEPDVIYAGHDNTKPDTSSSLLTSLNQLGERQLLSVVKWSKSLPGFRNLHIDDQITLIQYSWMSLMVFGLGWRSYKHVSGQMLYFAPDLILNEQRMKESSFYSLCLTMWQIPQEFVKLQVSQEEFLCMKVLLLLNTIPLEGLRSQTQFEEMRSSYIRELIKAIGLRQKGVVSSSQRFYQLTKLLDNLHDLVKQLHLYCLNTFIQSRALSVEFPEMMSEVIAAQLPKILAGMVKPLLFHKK
Summary of the method: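 Seed PR-UAS-bla HEK 293T cells (2% charcoal-stripped FBS), incubate 6 hr at 37C; add compounds in DMSO, 16 hr at 37C; add LiveBLAzer B/G substrate, 2 hr RT; read fluorescence intensity.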

[16] = biological target: Progesterone receptor (Homo sapiens) (UniProt P06401); test: qHTS assay to identify small molecule antagonists of the progesterone receptor (PR) signaling pathway (AID 1346795; active = well fitted inhibition curve with a large enough effect in the signal ratio in the repeat runs, not every such curve was filed as active; the % refers to the signal ratio)
Summary of the method: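 Screening used a GripTite HEK293T line with PR-responsive UAS-beta-lactamase. Cells were challenged with compound in the presence of 1 nM R5020 final for 16 hr at 37C; B/G FRET substrate, 2 hr room temperature, fluorescence.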

[17] = qHTS assay to identify small molecule antagonists of the progesterone receptor (PR) signaling pathway - cell viability counter screen (AID 1346798); also: series mostly up to about 92 µM; nearly all actives have a fitted effect of over 50% in size
Summary of the method: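 Measures cytotoxicity in parallel with the PR antagonist reporter read: HEK293T PR-UAS-bla cells get compound and R5020 for 16 hr, and remaining viable cells are quantified by CellTiter-Glo luminescence.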

[18] = qHTS assay to identify small molecule agonists of the progesterone receptor (PR) signaling pathway - cell viability counter screen (AID 1346799; calls by dose curve; also: nearly all actives have a fitted effect of over 45% in size)
Summary of the method: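 Using the same plates as the PR reporter screen, HEK293T PR-UAS-bla cells received compounds for 16 hr at 37C and were then lysed with CellTiter-Glo; luminescence was read 30 min later at room temperature.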

[19] = qHTS assay to identify small molecule antagonists of the TGF-beta/Smad signaling pathway - cell viability counter screen (AID 1346824); also: nearly all actives have a fitted effect of over 50% in size
Summary of the method: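 Cytotoxicity counter-screen run in the same wells as the beta-lactamase Smad reporter read: CellTiter-Glo luminescence after 30 min at room temperature. HEK 293T SBE-bla cells had 5 hr compound exposure at 37 C with TGF-beta1 (0.25 ng/mL stock).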

Measured: Potency

CC1(C)S[C@@H]2[C@H](NC(=O)Cc3ccccc3)C(=O)N2[C@H]1C(=O)O (tested in a mixture with another compound)
inactive: all assays above

COc1cc2nc(N3CCN(C(=O)C4CCCO4)CC3)nc(N)c2cc1OC (centres undefined)
not listed: [12] | [13] | [15] | [16]
inactive: all other assays above

Cc1ccccc1OCC(=O)O
not listed: [12] | [13] | [15] | [18]
inactive: all other assays above

C=COCCCCO
inactive: all assays above

O=CN1CCCCC1
inactive: all assays above

C=CC(C)(CCC=C(C)C)OC(=O)C(C)C (centres undefined)
inactive: all assays above

Cc1ccc(NC(N)=O)cc1
not listed: [13] | [15]
inactive: all other assays above

CCC(C)c1nccnc1OC (centres undefined)
not listed: [15] | [16]
inactive: all other assays above

CN(C)CCc1c[nH]c2ccc(C[C@H]3COC(=O)N3)cc12
not listed: [16]
inactive: all other assays above

N#CC1(N)CCCCC1
not listed: [15]
inactive: all other assays above

COc1cnc(NS(=O)(=O)c2ccc(N)cc2)nc1
inactive: all assays above

CCCCCCCCCCCBr
not listed: [12] | [13]
inactive: all other assays above

CCCCCC(CC)OC(=O)CCCOc1ccc(Cl)cc1Cl (centres undefined)
not listed: [11] | [18]
inactive: all other assays above

CC1=C(O)C(=O)CO1
not listed: [12] | [13]
inactive: all other assays above

CCO/C=C1\N=C(c2ccccc2)OC1=O
not listed: [11]
inactive: all other assays above
